{"source": "PubChem BioAssay", "note": "Active and inactive are the calls of the source. No rule for the calls is given here.", "data": [{"test": "Brca1-Bard1 BiLC signal decrease – luminescence, single concentration, counter-screen for Mdm2/MdmX interaction inhibitor project, confirmation (AID 504668)", "settings": "Brca1/Bard1 bimolecular luciferase complementation counterscreen, at 8 µM, active compounds read high", "values": [{"smiles": "COc1cc(/C=C2\\CC/C(=C\\c3cc(OC)c(O)c(OC)c3)C2=O)cc(OC)c1O", "inhibition": "25.6% (active)"}, {"smiles": "Cc1c(CN(C)C)c2c(n1Cc1ccccc1)C(=O)c1ccc(Br)cc1-2", "inhibition": "29.6% (active)"}, {"smiles": "N=c1ccn2c(n1)OC1C(O)C(CO)OC12", "note": "(stereo not given)", "inhibition": "45.7% (active)"}, {"smiles": "O=C(CCN1C(=O)/C(=C/c2ccccc2F)SC1=S)NCCc1ccc(O)cc1", "inhibition": "33% (active)"}, {"smiles": "CC(Oc1cccc(Br)c1)C(=O)NNC(=O)c1ccccn1", "note": "(stereo not given)", "inhibition": "35.8% (active)"}, {"smiles": "O=C(N/N=C/c1cc(Br)cc(Br)c1O)c1cccc(S(=O)(=O)N2CCOCC2)c1", "inhibition": "29.6% (active)"}, {"smiles": "O=C(/C=C/c1ccccc1)NC(NC(=S)Nc1ccc(Cl)cc1Cl)C(Cl)(Cl)Cl", "note": "(stereo not given)", "inhibition": "23.4% (active)"}, {"smiles": "COc1ccc(O)c(/C=N/NC(=O)c2ccc(OCc3cccc(Br)c3)cc2)c1", "inhibition": "32.8% (active)"}, {"smiles": "COc1ccc2nc(NC(=O)/C=C/c3ccc4c(c3)OCO4)sc2c1", "inhibition": "35.2% (active)"}, {"smiles": "Cc1cc(C(=O)CSc2nnc3ccccn23)c(C)n1-c1ccccc1", "inhibition": "29.6% (active)"}, {"smiles": "O=C(c1ccc(S(=O)(=O)c2ccccc2Cl)c([N+](=O)[O-])c1)N1CCN(Cc2ccccc2)CC1", "inhibition": "29.6% (active)"}, {"smiles": "COc1ccc(Cl)cc1NC(=O)c1nnn(CC(=O)Nc2ccc(OC)c(OC)c2)c1N", "inhibition": "31.7% (active)"}, {"smiles": "O=C(CCCN1C(=O)/C(=C\\c2cccs2)SC1=S)Nc1ccc(O)cc1", "inhibition": "31.8% (active)"}, {"smiles": "CCOc1cc(/C=C2/NC(=O)N(CC(=O)Nc3cccc(C)c3)C2=O)ccc1OC", "inhibition": "32.2% (active)"}, {"smiles": "O=C(Cc1ccccc1)N/N=C/c1cc(Br)cc(Cl)c1O", "inhibition": "29.2% (active)"}, {"smiles": "CC(=O)O[C@@H]1C[C@H]2C(C)(C)C(=O)C=C[C@]2(C)[C@H]2CC[C@@]3(C)[C@H](c4ccoc4)OC(=O)[C@H]4O[C@]43[C@@]21C", "inhibition": "33.8% (active)"}, {"smiles": "CCc1ccccc1OCC(=O)Nc1nc(-c2cccnc2)cs1", "inhibition": "35.6% (active)"}, {"smiles": "CC(=O)c1sc(NC(=O)C2(F)C(F)(F)C(F)(F)C(F)(F)C(F)(F)C2(F)F)nc1C", "inhibition": "28.7% (active)"}, {"smiles": "C=CC(=O)N1c2ccccc2Sc2ccc(NC(=O)OCC)cc21", "inhibition": "35.2% (active)"}, {"smiles": "CCSc1nsc(NC(=O)Nc2cccc(F)c2)n1", "inhibition": "26.2% (active)"}, {"smiles": "COc1ccc(C(=O)Nc2nc3c(s2)CCCC3)cc1S(=O)(=O)N1CCCc2ccccc21", "inhibition": "23.4% (active)"}, {"smiles": "CC(=O)Nc1nc(C)c(-c2csc(Nc3cccc([N+](=O)[O-])c3)n2)s1", "inhibition": "35.6% (active)"}, {"smiles": "COc1ccc(C(=O)N/N=C/c2cc(Br)ccc2O)cc1OC", "inhibition": "29.6% (active)"}, {"smiles": "COc1ccc(NS(=O)(=O)c2cc(NC(=O)c3ccc(Cl)cc3)ccc2N2CCOCC2)cc1", "inhibition": "26.8% (active)"}, {"smiles": "COc1ccc(N2C(=O)N3[C@H](c4cccc(C)c4)[C@@H]4C(=O)N(Cc5ccccc5)C(=O)[C@@H]4[C@]3(Cc3ccccc3)C2=O)cc1", "inhibition": "35.6% (active)"}, {"smiles": "O=C(N/N=C/c1cc([N+](=O)[O-])ccc1N1CCNCC1)c1ccc([N+](=O)[O-])cc1", "inhibition": "32.1% (active)"}, {"smiles": "COC(=O)c1ccc2nc(NC(=O)CCS(=O)(=O)c3ccccc3)sc2c1", "inhibition": "27.4% (active)"}, {"smiles": "CC(=O)/C(C#N)=C1\\NC(=O)C(Cc2ccc(C)c(C)c2)S1", "note": "(stereo not given)", "inhibition": "32.1% (active)"}, {"smiles": "CCCC(=O)NC(NC(=S)Nc1ccc(N=Nc2ccccc2)cc1)C(Cl)(Cl)Cl", "note": "(stereo not given)", "inhibition": "32.4% (active)"}, {"smiles": "CC(=O)Oc1c(-c2ccc(Br)o2)oc2ccccc2c1=O", "inhibition": "29.9% (active)"}, {"smiles": "CCc1cc(C(=O)N2CCc3c([nH]c4ccccc34)C2c2ccc(OC)cc2F)no1", "note": "(stereo not given)", "inhibition": "34.5% (active)"}, {"smiles": "Cc1ccc(N=Nc2ccc(O)c3ncccc23)cc1C", "inhibition": "25.6% (active)"}, {"smiles": "C/C(=N/NC(=O)CN(c1ccccc1)S(=O)(=O)c1ccccc1)c1ccccc1O", "inhibition": "26.8% (active)"}, {"smiles": "COc1cc(/C=C/C(=O)c2ccc(O)cc2)ccc1OCC#N", "inhibition": "35.9% (active)"}, {"smiles": "COc1ccc(-c2cc(C(=O)N/N=C/c3sccc3C)c3ccccc3n2)c(OC)c1", "inhibition": "31.4% (active)"}, {"smiles": "O=C(N/N=C/c1cc(Br)cc(Br)c1O)c1cccc(N2CCCC2=O)c1", "inhibition": "26.3% (active)"}, {"smiles": "COc1cc(Br)cc(/C=N/NC(=O)Cc2ccc(C(F)(F)F)cc2[N+](=O)[O-])c1O", "inhibition": "32.8% (active)"}, {"smiles": "COc1cccc(/C=N/Nc2ncnc(Cl)c2N)c1O", "inhibition": "30.7% (active)"}, {"smiles": "O=C(N/N=C(\\Cc1ncc[nH]1)c1ccccc1)c1cccnc1", "inhibition": "33.1% (active)"}, {"smiles": "COc1cccc(/C=C2\\SC(=S)N(CCCC(=O)N3CCCC3)C2=O)c1", "inhibition": "35% (active)"}]}]}
